High-throughput results: PubChem, National Center for Advancing Translational Sciences (NCATS)
In the library only some 2.4% were active in any assay of this set; here they are far more common.
D2 PAM-1: human D2 receptor positive allosteric modulation. potentiation, % (no concentration beside the values). DiscoveRx D2 beta-arrestin cells, luminescence, 90 min; 100% = 57 uM dopamine signal. 360,000 compounds, 0.23% hits; in the data active = potentiation above about 50%; inconclusive = mostly about 30% to 49%
Target sequence (P14416 whole entry, looked up): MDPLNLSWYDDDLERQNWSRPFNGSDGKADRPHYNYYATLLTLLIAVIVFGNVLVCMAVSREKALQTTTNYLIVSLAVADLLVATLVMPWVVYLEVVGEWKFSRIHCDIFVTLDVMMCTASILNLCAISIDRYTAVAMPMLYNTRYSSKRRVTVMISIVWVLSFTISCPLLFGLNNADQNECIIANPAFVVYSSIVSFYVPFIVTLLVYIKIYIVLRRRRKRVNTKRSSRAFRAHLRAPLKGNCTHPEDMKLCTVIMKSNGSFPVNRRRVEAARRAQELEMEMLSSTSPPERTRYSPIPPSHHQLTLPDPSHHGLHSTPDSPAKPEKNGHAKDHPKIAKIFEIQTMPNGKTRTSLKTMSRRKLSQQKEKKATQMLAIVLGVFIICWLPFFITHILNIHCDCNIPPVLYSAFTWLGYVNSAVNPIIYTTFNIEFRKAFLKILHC
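PathHunter D2 cells, attached overnight at 37 deg C, received compound in DMSO plus dopamine at EC20 (50 nM final) for 90 min at 37 deg C. Beta-arrestin recruitment was read as luminescence after 1 h with detection reagent at ambient temperature.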
D2 ag-1: agonists of human D2 dopamine receptor; P14416; 340,000 compounds, 0.53% hits; activation, % at 2 µM; HEK293 T-REx D2 cells, calcium flux agonist mode;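 active = activation over 3 SD above normal in the single-dose calcium agonist read, cut at about 30% in these data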; also: 0% is about no effect
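Tetracycline-induced HEK293 T-REx cells with force-coupled D2 receptor, plated overnight at 30 C, loaded with no-wash calcium dye. After a 10 s baseline, compound was pin-added and calcium flux read kinetically for 180 s; calcium rises flagged agonists.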
D2 ag-2: agonists of human D2 dopamine receptor (beta-arrestin) | activation, % (test concentration not listed) | 360,000 compounds, 0.084% hits | DiscoveRx PathHunter D2 beta-arrestin, luminescence, 90 min; 100% = 57 uM dopamine signal; in the data active = activation above about 40%; inconclusive = between about 15% and that limit
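DiscoveRx PathHunter D2 beta-arrestin cells (2,100/well) attached overnight, then compound-stimulated 90 min at 37 C in HBSS/10 mM HEPES/0.1% Tween-20 buffer; beta-galactosidase complementation read by luminescence after 1 h at ambient temperature. Dopamine 57 uM final (EC100) as control.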
D2 PAM-2: positively modulates the human D2 dopamine receptor allosterically; P14416; HEK293 T-REx D2, calcium flux, EC20 dopamine potentiation; potentiation, % at 10 µM; 340,000 compounds, 0.34% hits; AID 485347;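 active = potentiation over 3 SD above the plate norm, cut at about 30% in these data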; also: 0% is about no effect
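Calcium flux readout, no-wash dye, 1 read/s. Inducible HEK293 Trex D2 line, overnight 30 C. Compound alone 180 s (agonist flags), then EC20 dopamine, another 180 s to score potentiation.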
D2 antagonist: antagonizes the human D2 dopamine receptor. AID 485344. 340,000 compounds, 2% hits. HEK293 TREx D2 cells, calcium flux, dopamine EC80. inhibition, % at 10 µM. P14416; in the data active = inhibition above about 30%; inactive = below that, where a call was filed; also: 0% is about no effect
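Calcium mobilization kinetics were recorded at 1 s intervals in tetracycline-induced HEK293 T-REx D2 cells, first for 180 s after compound addition and then 180 s after EC80 dopamine.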
Active calls of the source: *; ? = inconclusive; / = no result given.

SMILES | D2 PAM-1 | D2 ag-1 | D2 ag-2 | D2 PAM-2 | D2 antagonist
O=C(Nc1cccc(C(=O)OCc2cc(=O)n3c4c(sc3n2)CCCC4)c1)c1ccc(Cl)cc1 | / | -2.4 | / | 5.7 | /
CCc1ccccc1-n1c(-c2ccncc2)n[nH]c1=S | -16.3 | -0.2 | -1.7 | 8.9 | 69.6*
O=C(NCc1nc2cccnc2n1Cc1ccc(F)cc1)c1ccccc1C(F)(F)F | / | -1.1 | / | 4.3 | /
COc1cc(OC)cc(C(=O)Nc2ccc([N+](=O)[O-])cn2)c1 | -20.9 | 0.0 | 4.0 | -21.5 | 50.2*
COc1cccc(NC(=O)N2C3CCCC2CC(NC(=O)C2CC2)C3)c1 (stereo not drawn) | -4.0 | 0.8 | -3.7 | -11.1 | 34.1*
CN1CCN(S(=O)(=O)c2cccc(C(=O)Oc3ccc(C(C)(C)C)cc3)c2)CC1 | -6.8 | 0.7 | -1.1 | 5.0 | 34.3*
CC1CCCCN1C(=O)c1ccc2c(c1)N(Cc1ccc(F)cc1)C(=O)c1ccccc1S2(=O)=O (stereo not drawn) | / | / | / | -2.1 | /
CC1CCc2c(sc3nnn(Cc4ccc(F)cc4)c(=O)c23)C1 (stereo not drawn) | / | -0.1 | / | 2.1 | /
CCOC(=O)C1=C(C)NC(=S)N(C(C)=O)C1c1ccccc1 (stereo not drawn) | -2.6 | 0.0 | -0.5 | -1.2 | 32.1*
NC(=O)C1(N2CCCCC2)CCN(CC(=O)Nc2cc(Cl)ccc2Cl)CC1 | -10.6 | 0.4 | -1.4 | -24.8 | 43.4*
CN(Cc1ccccc1Cl)C(=O)CNC(=O)C12CC3CC(CC(C3)C1)C2 | -1.1 | / | -4.3 | / | /
Cc1ccc(S(=O)(=O)N(C)C)cc1NC(=O)COC(=O)C1CCN(S(=O)(=O)c2cccs2)CC1 | -3.6 | -0.4 | -3.7 | 0.4 | 35.4*
CN(CC(=O)Nc1cc(C(F)(F)F)ccc1-n1cncn1)Cc1ccccc1N1CCOCC1 | 0.7 | / | 8.7 | / | /
O=C(NCC(c1ccc2c(c1)OCO2)N1CCN(c2ccccc2F)CC1)c1ccccc1F (stereo not drawn) | / | 11.0 | / | -5.7 | /
CC1CCCCN1C(=O)c1c(Cl)cnn1C (stereo not drawn) | 7.6 | -1.1 | -1.3 | 0.6 | 11.7
O=Cc1c(N2CCCCC2)nc2ccccn2c1=O | 7.4 | -0.4 | 2.9 | 6.7 | -12.0
CCOc1ccc(Oc2ccccc2NC(=O)CN2C(=O)NC3(CCCC3)C2=O)cc1 | -0.7 | -0.1 | -3.5 | 0.4 | 11.9
COc1ccc(Nc2c3c(nc4ccc(NC(=O)/C=C/c5cccc(OC)c5OC)cc24)CCCC3)cc1OC | / | -0.9 | / | -22.2 | /
Cn1nnnc1Sc1ncnc2scc(-c3ccccc3)c12 | -3.0 | -0.3 | -4.8 | 7.4 | 4.9
CCN(CC)S(=O)(=O)c1ccc(S(=O)(=O)N2CCCC(C(=O)NC3CC3)C2)cc1 (stereo not drawn) | -2.4 | 0.1 | -0.2 | -7.9 | 7.3
COc1ccc(C(CNC(=O)c2cc3c(s2)CCC(C)C3)N2CCOCC2)cc1 (stereo not drawn) | -4.9 | 0.1 | -3.0 | -26.5 | 20.5
CNC[C@H](O)c1ccc(O)c(O)c1 | 79.3* | 4.8 | 62.8* | -18.1 | 25.0
Fc1ccc2nc(-c3ccccc3)ccc2c1 | -7.2 | / | -2.9 | / | /
NC(=O)c1cccc2c3c([nH]c12)CCCC3 | -17.3 | -0.2 | -3.1 | -3.6 | -5.8
Cc1ccc(C(=O)N2CCCC(CCC(=O)N3CCN(c4ccccn4)CC3)C2)cn1 (stereo not drawn) | 75.1* | 0.3 | -4.8 | 5.5 | -2.6
SMILES | D2 PAM-1 | D2 ag-1 | D2 ag-2 | D2 PAM-2 | D2 antagonist
CN(C)S(=O)(=O)c1cc(NC(=O)Cn2ccsc2=N)ccc1Cl | 29.5 | 0.2 | 0.0 | -16.8 | -12.8
CCN(CC)c1ccc2cc(-c3nnc(-c4ccncc4)o3)c(=O)oc2c1 | -12.0 | 88.4* | -1.2 | / | 66.3*
O=C(Cc1cccc(NC(=O)C2CCN(C(=O)C3CCC3)CC2)c1)Nc1cccc(C(=O)N2CCCCC2)c1 | -0.9 | / | 1.2 | / | /
CCCc1nnc(-c2cc(OC)c(OC)c(OC)c2)o1 | 11.8 | -1.0 | -2.6 | 8.8 | 30.0*
Cc1c(NS(=O)(=O)c2cccc(C(=O)N3CCCC3)c2)c(=O)n(-c2ccccc2)n1C | -21.5 | / | 2.2 | / | /
O=C1NC(c2ccc(-c3ccccc3[N+](=O)[O-])o2)C(C(=O)c2ccc(F)cc2)C(O)(C(F)(F)F)N1 (stereo not drawn) | 58.4* | 1.5 | ? | 17.1 | 27.1
Cc1ccccc1CC(=O)N1CCCc2ccccc21 | -1.4 | -0.1 | -3.6 | 2.5 | -1.3
Cc1c(Cl)cn2c(=O)cc(CN3CCN(c4ccc(F)cc4)CC3)nc2c1Cl | / | 31.6* | / | -17.7 | -23.6
COc1ccc(NC(=O)c2ccco2)cc1NC(=O)c1cccc(C)c1OC | / | -1.1 | / | / | /
O=C(COC(=O)[C@H](Cc1ccccc1)NC(=O)c1cccs1)Nc1ccccc1C(F)(F)F | -4.8 | -0.1 | -1.4 | -7.6 | 4.3
COc1cccc(OCC(O)CN2CCOCC2)c1 (stereo not drawn) | -20.6 | -0.5 | 1.6 | 10.9 | 1.3
Cc1ccc(CC(=O)NCc2ccc(Cl)cc2)cc1 | -7.6 | -1.2 | -2.2 | 0.7 | 52.6*
Cc1ccc(NC(=O)CN2CCN(C(=O)c3ccco3)CC2)cc1S(=O)(=O)N(C)C | 29.6 | / | 44.5* | / | /
NC(=O)C1CCN(C(=O)NC2CC(=O)N(c3ccc4c(c3)OCCO4)C2)CC1 (stereo not drawn) | -31.0 | 0.0 | -8.8 | -8.4 | 45.6*
Cc1ccc(Cl)cc1NC(=O)CN1CCOCC1 | -4.3 | / | -4.4 | / | /
CC(=O)N1c2ccc(S(=O)(=O)N3CCC(C(=O)Nc4cccc(Cl)c4)CC3)cc2CC1C (stereo not drawn) | -0.8 | 0.0 | -1.5 | -2.5 | 41.2*
C=CCNCCCCOc1c(Cl)cc(C)cc1Br | -5.3 | -0.4 | -1.6 | -7.0 | -9.5
CCOc1ccc(NC(=O)CN2C(=O)NC(C)(c3ccc(OC(F)F)cc3)C2=O)cc1 (stereo not drawn) | -5.8 | 15.0 | -7.4 | -0.2 | 1.0
O=C(Nc1ccccc1)/C(=C/c1ccc(O)cc1)NC(=O)c1ccco1 | -1.4 | 0.2 | 3.9 | 8.3 | -1.8
Cc1ccc(CCC(=O)Nc2ccc(N(C)C)cc2)o1 | -1.3 | -0.1 | 1.1 | 17.9 | -41.7
COc1ccccc1CNC(=O)c1cccc2c1C(=O)N(Cc1cccnc1)C2 | -1.1 | -1.1 | -5.9 | 30.6* | -12.3
COc1ccc(CNc2nc(NCc3ccc(OC)cc3)n(C(=O)c3ccccc3[N+](=O)[O-])n2)cc1 | -0.8 | 0.6 | -3.3 | 10.3 | 31.2*
